Inconclusive results are not listed. Activity calls are given as the source filed them. Unless noted, calls follow the shape of the dose curve; as a rule, active = well fitted curve in the direction sought with a large enough effect; inconclusive = small, poorly fitted or top-dose-only effect, or another doubt; inactive = no such curve, though single readings can be large; an effect the other way counts as inactive or inconclusive.
What was measured:
[1] = molecular target: Tyrosine-protein kinase Yes (Homo sapiens) (UniProt P07947); assay: qHTS for small molecule inhibitors of Yes1 kinase: Primary Screen (AID 686947);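 also: plate controls were DMSO with enzyme for no effect and no-enzyme DMSO wells for full effect; nearly all actives have a fitted effect of over 60% in size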
How it was run: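 In this qHTS format, inhibition is expressed relative to DMSO controls with enzyme (maximum) and without enzyme (minimum). The 60 min room-temperature reaction uses 0.1 mM ATP, with ADP detected by luminescence.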

[2] = qHTS for small molecule inhibitors of Yes1 kinase: Counter Assay (AID 686950);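 also: no kinase present so only ADP-Glo detection of a fixed ADP amount is tested; luminescence from ADP-Glo reporting ADP in a fixed ATP and ADP mixture; series mostly up to about 77 µM; 0% = DMSO wells with ATP plus ADP and -100% = ATP-only wells without ADP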
How it was run: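 Measuring interference with ADP-Glo, the assay ran 60 min at room temperature on an ATP/ADP mix lacking enzyme. Values were normalized to ATP-plus-ADP (maximum) and ATP-only (minimum) DMSO controls.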

[3] = qHTS to identify inhibitors of the type 1 interferon - major histocompatibility complex class I in skeletal muscle: primary screen against the NCATS Mechanism Interrogation Plate v5.0 (MIPE) Libary (AID 1347411);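 also: plate controls were vehicle for no effect and reference inhibitor for full effect; nearly all actives have a fitted effect of over 65% in size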
How it was run: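 HLA-B HiBit myoblasts, dexamethasone-free medium + 4 ng/ml IFN-b, 24 h compound, 11-pt 1:3 from 46 uM final. Readout: Nano-Glo HiBiT lytic luminescence after 10 min lysis, RT.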

[4] = Primary qHTS for inhibitors of nuclear receptor binding SET domain protein 2 (NSD2) in an isogenic RCH-ACV NSD2 p.E1099K mutant (9B) (AID 1645876); also: nearly all actives have a fitted effect of over 70% in size
[5] = molecular target: Glutathione peroxidase 1 (Homo sapiens) (UniProt P07203); assay: Primary qHTS Assay for Inhibitors of Recombinant Selenoprotein Glutathione Peroxidase 1 (GPX1) (AID 1845191); also: nearly all actives have a fitted effect of over 65% in size
How it was run: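 GPX1 10 nM, GR 100 nM, GSH 1 mM, NADPH 0.5 mM, CHP 0.5 mM (final). 30-min cpd preincubation, RT. Ex340/Em450 read t=0, t=15 min.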

[6] = molecular target: Phospholipid hydroperoxide glutathione peroxidase GPX4 (Homo sapiens) (UniProt P36969); assay: Primary qHTS Assay for Inhibitors of Recombinant Selenoprotein Glutathione Peroxidase 4 (GPX4) (AID 1845192); conditions: outcome: dose series up to 50 µM unless noted; also: series mostly up to about 50 µM; nearly all actives have a fitted effect of over 65% in size
How it was run: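 qHTS, GR-coupled: GPX4 200 nM + cpd 30 min RT → GSH 1 mM, NADPH 0.5 mM, GR 100 nM → CHP 0.5 mM start; fluor 340/450 at t0 and t15 min; no-enzyme wells as control.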

[7] = qHTS drug screen for cell cycle checkpoint inhibitors in PARPi-resistant BRCA-mutant ovarian cancer cell lines. (AID 1963452; calls by dose curve); conditions: PEO1/OlaR viability, CellTiter-Glo luminescence, 96 h, stronger effect = lower value
How it was run: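 PEO1, PEO4 and PEO1/OlaR ovarian cancer cells, 600 per well, exposed 96 h at 37C to a dilution series. Viability read by CellTiter-Glo luminescence, normalized to DMSO and empty wells; activity summarized as Z-AUC.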

Tyrosine-protein kinase Yes (Homo sapiens), sequence (P07947 whole entry, looked up): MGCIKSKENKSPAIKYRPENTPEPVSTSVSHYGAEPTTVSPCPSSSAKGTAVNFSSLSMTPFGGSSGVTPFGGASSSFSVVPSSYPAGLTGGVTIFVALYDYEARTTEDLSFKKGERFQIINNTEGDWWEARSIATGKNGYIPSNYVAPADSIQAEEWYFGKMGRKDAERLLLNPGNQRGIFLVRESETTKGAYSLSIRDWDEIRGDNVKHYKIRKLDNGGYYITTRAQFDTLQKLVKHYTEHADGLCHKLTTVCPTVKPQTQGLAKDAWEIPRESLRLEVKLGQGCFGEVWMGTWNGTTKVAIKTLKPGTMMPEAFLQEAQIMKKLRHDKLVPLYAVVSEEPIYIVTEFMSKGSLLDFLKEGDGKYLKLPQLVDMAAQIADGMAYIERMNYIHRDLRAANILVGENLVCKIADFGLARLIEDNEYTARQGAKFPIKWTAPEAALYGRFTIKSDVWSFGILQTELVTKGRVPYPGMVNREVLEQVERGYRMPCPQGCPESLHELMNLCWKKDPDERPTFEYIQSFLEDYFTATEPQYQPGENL
Phospholipid hydroperoxide glutathione peroxidase GPX4 (Homo sapiens), sequence (P36969 whole entry, looked up): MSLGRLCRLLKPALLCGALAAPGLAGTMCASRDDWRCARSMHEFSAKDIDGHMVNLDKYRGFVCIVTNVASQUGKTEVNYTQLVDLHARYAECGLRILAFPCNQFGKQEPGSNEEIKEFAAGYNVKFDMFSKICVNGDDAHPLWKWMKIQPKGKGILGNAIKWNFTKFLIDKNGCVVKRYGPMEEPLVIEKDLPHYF
Glutathione peroxidase 1 (Homo sapiens), sequence (P07203 whole entry, looked up): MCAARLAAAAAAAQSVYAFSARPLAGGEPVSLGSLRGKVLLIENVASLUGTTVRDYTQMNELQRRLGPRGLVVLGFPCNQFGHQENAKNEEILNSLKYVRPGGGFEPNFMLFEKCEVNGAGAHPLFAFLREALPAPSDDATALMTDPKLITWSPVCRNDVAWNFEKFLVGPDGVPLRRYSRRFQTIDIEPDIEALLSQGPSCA

COc1ccc(COc2ccc(Cc3cnc(N)nc3N)cc2OC)cc1
inactive: Potency [1] | outcome [2] | Potency [3] | Potency [4] | Potency [5] | Potency [6] | Z-AUC [7] 0.614
0.82: Z-AUC ([7]; measured here: PEO4 Z-AUC)
0.516: Z-AUC ([7]; measured here: PEO1 parental Z-AUC)
